In PubChem BioAssay:

What was measured:
[1] = target: Tumor necrosis factor receptor superfamily member 10B (Homo sapiens) (UniProt O14763); test: viability loss of caspase-8 NB7 cells with TRAIL – with/without TRAIL, luminescence panel, confirmation (AID 651596); conditions: NB7 neuroblastoma + caspase-8, TRAIL sensitization, NB7 Caspase-8, with TRAIL, mean of runs, at 10 µM, stronger effect = higher value
[2] = as above; conditions: NB7 neuroblastoma + caspase-8, without TRAIL, NB7 Caspase-8, without TRAIL, mean of runs, at 10 µM

Tumor necrosis factor receptor superfamily member 10B (Homo sapiens), sequence (O14763 whole entry, looked up): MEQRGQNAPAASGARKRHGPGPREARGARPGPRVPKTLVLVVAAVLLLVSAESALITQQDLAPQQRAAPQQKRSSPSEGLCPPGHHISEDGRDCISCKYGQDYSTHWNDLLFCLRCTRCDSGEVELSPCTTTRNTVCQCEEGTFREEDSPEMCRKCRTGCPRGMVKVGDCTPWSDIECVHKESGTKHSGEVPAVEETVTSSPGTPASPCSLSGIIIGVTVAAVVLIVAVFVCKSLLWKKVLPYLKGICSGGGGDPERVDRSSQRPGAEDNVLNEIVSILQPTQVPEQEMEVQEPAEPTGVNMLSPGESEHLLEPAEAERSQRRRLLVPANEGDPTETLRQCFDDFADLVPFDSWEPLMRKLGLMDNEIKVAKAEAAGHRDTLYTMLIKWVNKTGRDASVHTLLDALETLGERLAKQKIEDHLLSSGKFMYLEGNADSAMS

| SMILES | activity [1] | activity [2] |
| --- | --- | --- |
| Cc1nc(SCC(=O)Nc2nccs2)c(C#N)c(C)c1C | 90.8% | 92.1% |
| O=C(N/N=C/c1cn(-c2ccccc2)nc1-c1cc2ccccc2o1)c1cccnc1 | 61.2% | 50.2% |
| Fc1ccc(-c2cnn3c(-c4cccs4)ccnc23)cc1 | 61.2% | 59.4% |
| Cn1c(=S)[nH]c2sc3c(c2c1=O)CCC(C(C)(C)C)C3 (stereo unspecified) | 86.4% | 78% |
| CC(C)c1ccc(NC(=O)Nc2nc(C(N)CCc3ccccc3)cs2)cc1 (stereo unspecified) | 86.8% | 98.2% |
| O=C(NC(=S)N1CCc2ccccc21)c1ccccc1 | 65.3% | 72.6% |
| O=C1Nc2ccccc2N(C(=O)c2ccc3ccccc3c2)C1c1nc2ccccc2[nH]1 (stereo unspecified) | 48.1% | 43.4% |
| CC(OC(=O)c1cc(O)c2ccccc2c1O)C(=O)Nc1ccc(C(N)=O)cc1 (stereo unspecified) | 49.5% | 49.2% |
| CC(=O)c1sc(NC(=O)c2cc(=O)c3ccccc3o2)nc1C | 51.1% | 50.8% |
| Cc1cccc(Cn2ncc(Cl)c(Cl)c2=O)c1 | 92.2% | 98.9% |
| Fc1cccc2sc(Nc3nc4cc5c(cc4s3)OCCO5)nc12 | 40.2% | 28.4% |
| CCc1ccc(NC(=O)c2cnn3ccccc23)cc1 | 59.4% | 58.6% |
| Cc1ccc(-c2nc(N/N=C/c3ccncc3)c3ccccc3n2)cc1 | 98% | 96.7% |
| O=C(/C=C/c1cccs1)N1CCc2ccccc21 | 59.8% | 55.5% |
| C#CCN(C[C@@H]1[C@@H](OC(=O)NCc2ccccc2F)[C@@H](OC(=O)NCc2ccccc2F)Cn2c(=O)ccc(=O)n21)S(=O)(=O)c1ccc(C)cc1 | 95% | 93.6% |
| Cc1ccc(CNc2nc3ccccc3n2C)cc1 | 59.8% | 53.8% |
| CCOc1cc(/C=N\NC(=O)c2ccc(NC(=O)C(C)(C)C)cc2)ccc1OC(=O)c1cccc(C)c1 | 73.5% | 47.2% |
| C(=C\c1nc2ccccc2[nH]1)/c1ccccc1 | 93.8% | 93.6% |
| O=C(N/N=C1\CCc2ccccc21)c1ccccc1O | 53.7% | 62.4% |
| Cc1ccc2cc(/C=N/Nc3nc4ccccc4[nH]3)c(Cl)nc2c1 | 88.2% | 83.6% |
| Cc1cccn2c(=O)c3cc(C(=O)NCCc4ccccc4)c(=N)n(Cc4ccco4)c3nc12 | 19.5% | 5.95% |
| Cc1cccc(/C=N/Nc2nncc3ccccc23)c1 | 80.9% | 69.2% |
| c1c2c(cc3sc(N4CCOCC4)nc13)OCCO2 | 66.8% | 75% |
| COc1ccc(-c2cc(C(=O)OCC(=O)N3CCOCC3)c3ccccc3n2)cc1 | 36.6% | 49.6% |
| O=C(NC(=S)Nc1nc2ccccc2s1)c1cccs1 | 83.1% | 75.6% |
| Cc1ccccc1-c1nc2sc3c(c2c(=O)n1N)CCCC3 | 44% | 46% |
| COc1ccccc1C(=O)NNC(=O)c1cccc(O)c1 | 44.2% | 48.4% |
| CN(NC(=O)c1cccc(Cl)c1)c1nc(-c2ccccc2)nnc1C(F)(F)F | 75.1% | 39.9% |
